# Many of the other results were omitted from the sample, so hits are more common in it than they were.
# HIV RNase H inh-1 – HIV-1 RT RNase H inhibitors, primary screen, biochemical, fluorescence | Gag-Pol polyprotein (Human immunodeficiency virus type 1 group M subtype B (isolate … | RT-RNase H RNA/DNA duplex cleavage | inhibition, % at 10 µM | 65,000 compounds, 1.9% hits; in the data active = inhibition above about 50%
# RmlCD inh mix – RmlC and RmlD coupled enzyme inhibitors, primary screen, biochemical, 384-well, compound mixtures, retest; inhibition, % at 5.5 µM; 110,000 compounds, 0.39% hits; RmlC/RmlD coupled enzyme inhibition, 384-well mixture HTS; in the data active = inhibition above about 30%, passing the limit was not always enough; inconclusive = no clear call, values can overlap the other calls
# HIV RNase H inh-2 – HIV-1 RT RNase H inhibitors, retest, confirmation, biochemical; inhibition, % at 10 µM; shares compounds with HIV RNase H inh-1; Recombinant RT RNase H, fluorescent RNA/DNA duplex cleavage; 1,000 compounds, 39% hits; AID 651, 2007; in the data active = inhibition above about 48%; inconclusive = no clear call, values can overlap the other calls
# RmlCD fluor art – counter-screen for RmlC/RmlD inhibitors: fluorescence artifact, dose response, artefact control, biochemical. shares compounds with RmlCD inh mix. RmlC/RmlD assay fluorescence artifact counter-screen. calls only. 360 compounds, 96% hits. AID 1696, 2009; call rule not given here;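 also: compound alone with no enzyme and no substrates present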
# Active calls of the source: *; ? = inconclusive; . = no result given; + = active, no number.
SMILES,HIV RNase H inh-1,RmlCD inh mix,others
CC(=O)NCC1=C(NC(C)=O)C2CC1C(C)(C)C2C (stereo unspecified),-1,.,
CCNC(=S)NNC(=O)c1cc(-c2cc(C)ccc2C)nc2ccccc12,.,-22,
C=CCn1c(=O)c(C(=O)Nc2cccnc2)c(O)c2ccccc21,.,7,
COCCCn1c(SCC(=O)N2CCCC(C)C2)nnc1-c1ccco1 (stereo unspecified),-10,-12,
O=C(C1CCCN(S(=O)(=O)c2cnc[nH]2)C1)N1CC(=O)N(CCc2ccccc2)C(=O)C1 (stereo unspecified),-4,2,
Cn1c(NNC(=O)c2cccc3ccccc23)cc(=O)n(C)c1=O,.,7,
COC(=O)c1cc(Cl)c(NC(=O)/C=C/c2ccc(Cl)cc2)cc1OC,.,-4,
CC1=C(C#N)C(c2cccnc2)C2=C(CC(C)(C)CC2=O)N1 (stereo unspecified),-4,59*,RmlCD fluor art=+
CCCN1C(=O)c2ccc(C(=O)NC3CCCCC3)cc2C1=O,6,-8,
Cc1cccn2c(=O)c3cc(C#N)c(=O)n(-c4c(C)n(C)n(-c5ccccc5)c4=O)c3nc12,1,10,
COc1ccc2cc(-c3nc4ccccc4n3C)c(=O)oc2c1,.,31*,RmlCD fluor art=+
CCn1c(=NC(=O)CN2C(=O)CCC2=O)sc2c(OC)ccc(OC)c21,-12,-9,
CCC(C)N(C(=O)CSc1nc(-c2ccccc2)cs1)C1CCS(=O)(=O)C1 (stereo unspecified),.,-9,
O=C1c2ccccc2C(=O)N1Cc1nc2ccccc2c(=O)n1CCCn1ccnc1,-10,-15,
Cc1cc(C)nc(SCc2ccc3nonc3c2)n1,-59,-5,
CNC(=O)CN1C(=O)c2cccc3cccc1c23,.,-11,
CCOc1cccc2cc(-c3csc(NC(=O)CCC(=O)N4CCC(C)CC4)n3)c(=O)oc12,.,+,RmlCD fluor art=+
COC(=O)CSC1=NS(=O)(=O)c2ccccc21,66*,-4,HIV RNase H inh-2=-2
CN(C(=O)c1ccncc1)c1nnc(-c2ccccn2)s1,-3,108*,RmlCD fluor art=+
CCN1C(=O)N[C@@H](c2cccs2)C(C(C)=O)=C1C,.,-17,
CCOC(=O)c1c(N)sc2c1CCC(C)C2 (stereo unspecified),5,-11,
O=C(Nc1nc(NC(=O)c2ccco2)n(-c2ccccc2)n1)c1ccccc1,53*,138*,HIV RNase H inh-2=29;RmlCD fluor art=+
Cc1ccccc1NS(=O)(=O)c1ccc(OCC(=O)NCc2ccco2)cc1,-2,-16,
CC(C)CNS(=O)(=O)c1ccc(CCC(=O)Nc2ccc3c(c2)OCCO3)cc1,.,-6,
O=C(Oc1ccc2c3c(c(=O)oc2c1)CCCC3)c1ccco1,-11,110*,RmlCD fluor art=+
SMILES,HIV RNase H inh-1,RmlCD inh mix,others
CCOC(=O)c1c(N)n(CCN2CCCCC2)c2nc3ccccc3nc12,2,38*,RmlCD fluor art=+
COc1ccccc1N1CCN(C(=O)c2cc(-c3ccc(C)cc3)on2)CC1,-17,10,
O=C1Cc2cccc3cccc1c23,.,-2,
COc1ccc(C2C=C(c3ccccc3)Nc3nnnn32)cc1 (stereo unspecified),-2,12,
COC(=O)c1nn(-c2ccc3c(c2)CCN3C(C)=O)cc1O,.,41*,RmlCD fluor art=+
CCCCCCC(=O)N(O)C1CC(=O)N(Cc2ccccc2)C1=O (stereo unspecified),66*,-2,HIV RNase H inh-2=32
COc1cc(CNc2ccccc2SC)cc(OC)c1OC,.,-18,
O=C(Nc1ccc(N2CCCCC2)cc1)c1ccccc1,12,-9,
O=C(CSc1nc2ccccc2c2nc3ccccc3n12)NCc1ccco1,84*,2,HIV RNase H inh-2=64*
CCOC(=O)CN1C=C(c2ccc3ccccc3n2)C(C[N+](=O)[O-])c2ccccc21 (stereo unspecified),.,47*,RmlCD fluor art=+
CCOC(=O)N1CCC2(CC1)C(C#N)=C(N)OC1=C2C(=O)CC(C)C1 (stereo unspecified),.,-10,
Cc1c(O)c(CN2CCCC(C)C2)cc2c3c(c(=O)oc12)CCC3 (stereo unspecified),2,.,
COc1ccc(/C(N)=N/OC(=O)CSc2ccccc2)cc1OC,.,9,
Cc1cc(OC(=O)c2ccco2)c2c3c(c(=O)oc2c1)CCC3,-4,-129,
Cc1cc2nc(-c3ccc(SCC(=O)N4CCN(C(=O)c5ccco5)CC4)nc3)[nH]c2cc1C,74*,32,HIV RNase H inh-2=45
COc1ccc(NC(=O)c2oc3ccccc3c2NC(=O)COc2ccccc2OC)c(OC)c1,22,104*,RmlCD fluor art=+
CN1CCN(C2=C(Cl)C(=O)N(c3ccc(Cl)c(Cl)c3)C2=O)CC1,96*,6,HIV RNase H inh-2=74*
CCNC(=O)CN(c1ccc(CC)cc1)S(C)(=O)=O,-1,-3,
COC(=O)C1=C(C)N=c2s/c(=C3\C(=O)Nc4ccccc43)c(=O)n2C1c1ccccc1 (stereo unspecified),90*,.,HIV RNase H inh-2=70*
O=C(CSCC(=O)OCC(=O)c1ccc(Br)cc1)Nc1cccc2ccccc12,.,4,
Cc1cccc(N2CCN(C(=O)C3CCCN(S(=O)(=O)c4cccc5cccnc45)C3)CC2)c1C (stereo unspecified),-16,.,
Nc1nnc(COc2cccc(C(F)(F)F)c2)s1,4,-12,
O=C(NCCCn1ccnc1)c1cc(-c2ccc3c(c2)OCO3)on1,-7,10,
O=C(Cn1c(=O)oc2cc(S(=O)(=O)N3CCCC3)ccc21)NC1CCCc2ccccc21 (stereo unspecified),65*,.,HIV RNase H inh-2=76*
COc1ccc(NC(=O)c2cc(-c3ccc(OC)c(OC)c3)on2)cc1OC,81*,.,HIV RNase H inh-2=32
SMILES,HIV RNase H inh-1,RmlCD inh mix,others
Cc1c(NC(=O)C(C)NCC2CCCO2)c(=O)n(-c2ccccc2)n1C (stereo unspecified),.,-10,
O=C(Nc1nnc(-c2ccc3c(c2)OCCO3)o1)c1ccc(Cc2ccccc2)cc1,59*,33,HIV RNase H inh-2=10
CNC(=O)N(c1ccccc1)c1ccccc1,-13,-16,
O=c1cc(-c2ccccc2)c2ccc(O)c(CN3CCCCC3)c2o1,-1,4,
O=S(=O)(NC12CC3CC(CC(C3)C1)C2)c1ccc(F)cc1,.,-3,
O=C(CC1Oc2ccc(Cl)cc2NC1=O)NC1CCCCCC1 (stereo unspecified),20,7,
Cn1c(CNC(=O)Nc2ccccc2)nnc1SCc1ccccc1,0,1,
COC(=O)c1ccc(CSc2nnc(-c3ccncc3)n2Cc2ccccc2)o1,-1,1,
Cc1c(CCC(=O)O)c(=O)oc2cc(O)ccc12,-6,128*,RmlCD fluor art=+
c1ccc(Cc2nn3c(Cn4nnc5ccccc54)nnc3s2)cc1,74*,.,HIV RNase H inh-2=68*
COc1ccc(C(=O)c2c(-c3ccsc3)oc3ccc(-c4ccc(OC)cc4)cc23)cc1,.,-23,
